uPA surface inh – cell surface uPA generation inhibition; 330,000 tested, 0.31% active; cell surface uPA generation assay, qHTS; Potency, µM (series often up to 38.3 µM), for the others: top-dose activity change, negative = inhibition, hits mostly inhibitors; active = well fitted inhibition curve with a large enough effect; inconclusive = small, poorly fitted or top-dose-only effect; inactive = no such curve, though single readings can be large or run the other way; tested in mouse RAW 264.7 cells; note: potency is the fitted concentration of half-maximal effect; % is set by controls: 0 for no effect and ±100 for the full control effect; nearly all actives have a fitted effect of over 55% in size
MmCpn inh – blocks the Methanococcus maripaludis chaperonin Mm-Cpn | purified Mm-Cpn ATPase, ADP Transcreener TR-FRET | Potency, µM (series often up to 76.9 µM), for inactives: at the top dose activity, negative = inhibition, actives largely listed as inhibitors | 330,000 tested, 0.031% active | AID 504842; note: potency is the fitted concentration of half-maximal effect; % is set by controls: 0 for no effect and ±100 for the full control effect; nearly all actives have a fitted effect of over 80% in size
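Reaction buffer contained 30 mM Tris pH 7.4, 100 mM KCl, 5 mM MgCl2 and 1 mM DTT. Mm-CPN (25 nM final) hydrolysed 10 uM ATP over 30 min at 37°C; ADP was read by HTRF.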
CCT chaperon mod – cytosolic chaperonin activity modulation | purified chaperonin ATPase assay, HTRF ADP detection, 30 min | 360,000 tested, 0.3% active | activity change, % (test concentration not listed), hits read low | AID 651819; in the data active = activity change below about -30%; note: % is set by controls: 0 for no effect and ±100 for the full control effect
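TRiC (40 or 20 nM final, by batch activity) in 30 mM Tris pH 7.4, 100 mM KCl, 5 mM MgCl2, 1 mM DTT was treated with compound at 76 uM single dose, then 10 uM ATP, 30 min at 37 °C. ADP was read by HTRF Transcreener.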
GLP1R ag – activates the human GLP-1 receptor; HEK293 GLP-1R CRE-luciferase, luminescence, 4-6 h; cells express a hypersensitive GLP-1R form; P43220; Potency, µM (highest dose often 45.6 µM), for the others: at the top dose activation, hits mostly activators; 380,000 tested, 0.007% active; note: potency is the fitted concentration of half-maximal effect; % of control where 0% means no effect
Target sequence (P43220 whole entry, looked up): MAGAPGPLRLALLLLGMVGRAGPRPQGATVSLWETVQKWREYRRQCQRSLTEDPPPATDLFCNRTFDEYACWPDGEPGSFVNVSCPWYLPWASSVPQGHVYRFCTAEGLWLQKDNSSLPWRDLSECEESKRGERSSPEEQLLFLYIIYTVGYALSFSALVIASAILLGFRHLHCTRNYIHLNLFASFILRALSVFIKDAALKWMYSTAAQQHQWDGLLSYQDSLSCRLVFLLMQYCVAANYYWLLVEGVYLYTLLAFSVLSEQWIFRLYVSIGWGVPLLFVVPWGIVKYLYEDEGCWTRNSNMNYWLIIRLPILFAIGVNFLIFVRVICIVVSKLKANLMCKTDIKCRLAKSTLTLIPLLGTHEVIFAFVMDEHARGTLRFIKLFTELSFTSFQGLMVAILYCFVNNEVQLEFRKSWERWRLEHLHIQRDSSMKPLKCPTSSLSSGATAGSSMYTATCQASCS
GLP-1R inv ag – inverse agonists of human GLP-1 receptor; P43220; HEK293 GLP-1R CRE-luciferase, luminescence, 24 h; GLP-1R form is constitutively active; Potency, µM (titrated, usually from 38.3 µM), without a hit: top-dose activity change, negative = inhibition, usual class: inhibitors; 410,000 tested, 1.6% active; note: potency is the fitted concentration of half-maximal effect; % is set by controls: 0 for no effect and ±100 for the full control effect; nearly all actives have a fitted effect of over 55% in size
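HEK293 cells stably co-expressing a cAMP-responsive luciferase reporter and constitutively active GLP-1R were seeded, incubated 12 h, then exposed to compounds for 24 h at 37 C. Luminescence was read 12 min after detection reagent; inverse agonists lower signal.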
GLP1R cytotox – cytotoxic in the GLP-1 receptor inverse agonist counter-screen. Potency, µM (highest dose often 38.3 µM), for the others: at the top dose activity change, negative = inhibition, usual class: inhibitors. AID 624418. 410,000 tested, 0.13% active. HEK293 cAMP-luciferase reporter cells, luminescence, 24 h;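 note: loss of luciferase light is scored as toxicity; potency is the fitted concentration of half-maximal effect; % is set by controls: 0 for no effect and ±100 for the full control effect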
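Luminescence readout: signal drop marks cytotoxicity. Plated cells grew 12 h at 37 °C, 5% CO2, received 23 nL compound for 24 h, then got luciferase reagent, read after 12 min at RT.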
* hit, by the source's call; ? = inconclusive; nt = no result shown. Rows were chosen to be rich in hits. Some 2.2% of all compounds tested hit in one or more screens of this group. Unless noted, calls come from the whole dose curve; as a rule, active = well fitted curve in the direction sought with a large enough effect; inconclusive = small, poorly fitted or top-dose-only effect, or another doubt; inactive = no such curve, though single readings can be large; an effect the other way counts as inactive or inconclusive.

SMILES	uPA surface inh	MmCpn inh	CCT chaperon mod	GLP1R ag	GLP-1R inv ag	GLP1R cytotox
COCn1c(-c2ccc(OC)cc2)nc2ccccc21	-11%	1%	-4	-1%	?	-16%
CC(C)C[C@H]1CNC(=S)N1CC1CCN(CCC23CC4CC(CC(C4)C2)C3)CC1	-14%	nt	-1	0%	10µM*	-2%
Cc1ccc(CCNC(=O)c2c(C)oc3ncnc(N4CCOCC4)c23)cc1	nt	nt	nt	nt	6%	-5%
Cc1ccc2c(c1)c1c(n2CC(O)CNC2CCCC2)CCCC1 (centres undefined)	?	1%	0	-1%	11µM*	?
CCOC(=O)c1cc(-c2cccs2)nc2c1c(C)nn2-c1ccccn1	6%	0%	-1	16%	?	3.5µM*
O=C(Oc1ccccc1)c1cccc2cccc(C(=O)Oc3ccccc3)c12	-13%	0%	0	11%	10µM*	25%
Cc1cccc(C)c1N(CC(=O)Nc1cc(Cl)ccc1Oc1ccccc1)S(C)(=O)=O	-4%	-1%	2	-4%	4.5µM*	-16%
CCCCN(CCCNc1ncnc2nc[nH]c12)c1ccccc1	-2%	-2%	-1	-1%	10µM*	-9%
COc1ccc(CNC(=O)Cc2c(C)c3ccc(O)cc3oc2=O)cc1	nt	nt	nt	nt	5%	33%
O=Cc1cn(CCC(=O)O)nc1-c1cccc(Br)c1	-4%	-1%	-5	-4%	6%	-3%
Cc1nn(CC(=O)Nc2ccc3c(c2)OCCO3)c(C)c1[N+](=O)[O-]	0%	0%	-33*	0%	-22%	10%
Cc1ccc(C)c(OCCC(=O)NCCc2ccc(Cl)cc2)c1	7%	-3%	-3	16%	10µM*	-6%
NC(=O)[C@@H]1CSSCCC(=O)N[C@@H](CCCCN=C(N)N)C(=O)NCC(=O)N[C@@H](CC(=O)O)C(=O)N[C@@H](Cc2c[nH]c3ccccc23)C(=O)N2CCC[C@H]2C(=O)N1	nt	nt	nt	2%	nt	nt
Cc1ccc(NC2=C(N3CCOCC3)C(=O)c3ccccc3C2=O)cc1	?	-8%	-1	13%	-13%	10µM*
CC1(CC(=O)N/N=C/c2ccc(OCc3ccc(Cl)cc3Cl)cc2)OCCCO1	-6%	0%	-5	5%	8.9µM*	-22%
COc1ccc(-c2c(-c3ccc(O)cc3O)n[nH]c2C(F)(F)F)cc1	2%	40µM*	-6	0%	?	-14%
CCn1c(O)c(N=NC(=O)CNC(=O)Cc2ccccc2)c2ccccc21	2%	-1%	2	-2%	66%	-1%
Cc1ccc(-n2cc(C(=O)OCc3ccc(Cl)cc3)c3ccccc3c2=O)cc1	nt	nt	nt	nt	-11%	3%
Cc1cccc(C(=O)NC(=S)Nc2ccc(S(=O)(=O)N(C)c3ccccc3)cc2)c1	-1%	0%	-3	3%	?	-2%
COc1ccc(-c2onc(C)c2C)cc1S(=O)(=O)Nc1ccc(OC(F)(F)F)cc1	nt	nt	nt	nt	13µM*	-5%
O=C(Oc1cccc2cccnc12)c1ccc(N2C(=O)C3C4CCC(C4)C3C2=O)cc1 (centres undefined)	-1%	2%	-1	0%	2.8µM*	3.2µM*
CC(C)(C)c1ccc(C(=O)NCCc2csc(-c3ccc(Cl)cc3)n2)cc1	nt	nt	nt	nt	10µM*	-4%
COc1ccc(Cl)cc1NC(=O)CN(c1cccc(C)c1C)S(=O)(=O)c1ccccc1	nt	nt	nt	-2%	?	6%
CCCn1c2ccccc2c2cnn(CC(=O)Nc3cccc(C(=O)OCC)c3)c(=O)c21	nt	nt	nt	nt	9%	9%
Cc1cccc(-c2noc(-c3ccccc3OCC(=O)Nc3ccccc3[N+](=O)[O-])n2)c1	nt	nt	nt	nt	9%	7%
SMILES	uPA surface inh	MmCpn inh	CCT chaperon mod	GLP1R ag	GLP-1R inv ag	GLP1R cytotox
O=C(NNC1=NS(=O)(=O)c2ccccc21)c1ccc(Cl)cc1	3.5µM*	0%	-1	13%	-2%	-6%
CC(Oc1cccc(Cl)c1)C(=O)Nc1cc(S(=O)(=O)N2CCOCC2)ccc1N1CCCCC1 (centres undefined)	-12%	-2%	-1	17%	10µM*	0%
Cc1ccc(NC(=O)CN(C)C(=O)Cc2ccc(Cl)c(Cl)c2)cc1	8%	0%	0	14%	7.9µM*	-2%
CC(C)n1cc(/C=N/Nc2ccc(C(=O)O)cc2)c2ccccc21	13%	-4%	1	-5%	-48%	3%
COc1ccc(Cl)cc1NC(=O)Cn1cc(S(=O)(=O)Cc2cccc(Cl)c2)c2ccccc21	nt	nt	nt	nt	?	-9%
CCn1c2ccccc2c2cc(NC(=O)CNCC3CCCO3)ccc21 (centres undefined)	0%	3%	0	10%	10µM*	-11%
O=C(Nc1ccc(F)cc1)Nc1ccc(S(=O)(=O)N2CCCC2)cc1	9%	0%	-3	-1%	8.9µM*	-24%
COc1ccc(CCn2c3c(c(=O)[nH]c2=O)C(NC(=O)c2ccccc2)(C(F)(F)F)C(=O)N3)cc1OC (centres undefined)	nt	nt	nt	nt	12%	0%
CCOc1cc2sc(N3CCC(C(=O)Nc4ccc(C)cc4C)CC3)nc2cc1Br	nt	nt	nt	nt	56%	6%
COC(=O)c1c(C)nn(-c2ccc(F)cc2)c1-n1cccc1	nt	nt	nt	nt	14%	-12%
Cc1ccc(C)c(NC(=S)NC(NC(=O)/C=C/c2ccccc2)C(Cl)(Cl)Cl)c1 (centres undefined)	-11%	-3%	0	-15%	3.5µM*	-21%
Cc1ccc(Cn2c(-c3ccccc3)nc3ccccc32)cc1	nt	nt	nt	nt	?	17%
Cc1oc2c(C)c3oc(=O)c(CC(=O)N4CCCCC4)c(C)c3cc2c1C	nt	nt	nt	nt	0%	2%
CCN(CC)c1ccc(S(=O)(=O)Nc2cc(Cl)ccc2Cl)cc1NC(=S)NC(=O)C1CCCC1	2%	-5%	-1	-16%	5µM*	-10%
COc1ccc2nc(N(Cc3cccnc3)C(=O)CCc3ccccc3)sc2c1	nt	nt	nt	nt	?	-19%
CCOc1ccc(NC(=O)CN(C)C(=O)c2ccc3nc(CC)c(CC)nc3c2)cc1OCC	2%	-2%	-5	5%	13%	-4%
O=C(CCCSc1nnnn1-c1cccc2ccccc12)c1ccc(F)cc1	4%	-26%	-1	10%	10µM*	-5%
COc1cccc(C2=NS(=O)(=O)N(C)C(C(=O)Nc3ccccc3SC)=C2)c1	nt	nt	nt	nt	11%	2%
Cc1ccc(C(CNS(=O)(=O)c2ccccc2)N2CCN(C)CC2)cc1 (centres undefined)	-3%	0%	-1	1%	-48%	1%

Assay outcomes from PubChem.
